Laboratory results taken from PubChem BioAssay AID1159580 (chemical genetic matrix, 2015).
Hit rate of the full screen: of about 5,500 compounds, about 2,000 (36%) were called active. Inconclusive results (about 18%) are left out. Rule as the data show it: active = normalized growth mostly below about 0.91 (no sharp cut-off); inconclusive = no clear call, values can overlap the other calls; inactive = mostly above about 0.92. Some of the results follow.

Assay: chemical genetic growth profiling, strain panel (AID 1159580);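 also: tested at 20 µM; growth read once vehicle control cultures reached saturation at 30 °C; 1 = growth at the plate median or of vehicle wells; lower values mean less growth of the strain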
Conditions: growth OD
[1] = S. cerevisiae deletion strains, locus YBR229C, strain ROT2, hits give low values
[2] = S. cerevisiae deletion strains, locus YDL101C, strain DUN1, hits give low values
[3] = S. cerevisiae deletion strains, locus YDR150W, strain NUM1, hits give low values
[4] = S. cerevisiae deletion strains, locus YEL061C, strain CIN8, hits give low values
[5] = S. cerevisiae deletion strains, locus YGR078C, strain PAC10, hits give low values
[6] = S. cerevisiae deletion strains, locus YHR030C, strain SLT2, hits give low values
[7] = S. cerevisiae deletion strains, locus YJR043C, strain POL32, hits give low values
[8] = S. cerevisiae deletion strains, locus YJR075W, strain HOC1, hits give low values
[9] = S. cerevisiae deletion strains, locus YKL190W, strain CNB1, hits give low values
[10] = S. cerevisiae deletion strains, locus YLR039C, strain RIC1, hits give low values
[11] = S. cerevisiae deletion strains, locus YLR262C, strain YPT6, hits give low values
[12] = S. cerevisiae deletion strains, locus YMR263W, strain SAP30, hits give low values
[13] = S. cerevisiae deletion strains, locus YNL128W, strain TEP1, hits give low values
[14] = S. cerevisiae deletion strains, locus YNL153C, strain GIM3, hits give low values
[15] = S. cerevisiae deletion strains, locus YNL322C, strain KRE1, hits give low values

Measured: normalized growth

OC(c1ccccc1)(c1ccccc1)c1ccncc1
inactive: S. cerevisiae deletion strains, locus YAL013W, strain DEP1, hits give low values 1.05 | [1] 1 | [2] 1 | [3] 1.01 | [4] 0.991 | [5] 1.02 | S. cerevisiae deletion strains, locus YGR229C, strain SMI1, hits give low values 0.997 | [6] 1.03 | S. cerevisiae deletion strains, locus YHR087W, strain rtc3, hits give low values 1.02 | [7] 1.01 | [8] 0.984 | [9] 0.996 | [10] 1.03 | S. cerevisiae deletion strains, locus YLR058C, strain SHM2 (second series), hits give low values 0.996 | S. cerevisiae deletion strains, locus YLR085C, strain ARP6, hits give low values 1.19 | [11] 0.997 | S. cerevisiae deletion strains, locus YML094W, strain GIM5, hits give low values 1.04 | S. cerevisiae deletion strains, locus YMR219W, strain ESC1, hits give low values 0.999 | [12] 1.03 | [13] 0.999 | [14] 1.02 | S. cerevisiae deletion strains, locus YNL298W, strain CLA4 (second series), hits give low values 1.01 | [15] 1 | S. cerevisiae deletion strains, locus YNR030W, strain Alg12, hits give low values 1.03 | S. cerevisiae deletion strains, locus YPL055C, strain LGE1, hits give low values 1.09 | S. cerevisiae deletion strains, locus YPL241C, strain CIN2, hits give low values 1.1 | S. cerevisiae deletion strains, locus YPR135W, strain CTF4, hits give low values 1.14 | S. cerevisiae strains, strain wild type, hits give low values 1.01

C=C(C)C1(O)OC(=O)C=C1OC (stereo not drawn)
inactive: S. cerevisiae deletion strains, locus YBR021W, strain FUR4, hits give low values 0.995 | [1] 0.944 | S. cerevisiae deletion strains, locus YCL029C, strain bik1, hits give low values 0.977 | S. cerevisiae deletion strains, locus YDL035C, strain GPR1, hits give low values 0.987 | S. cerevisiae deletion strains, locus YDL074C, strain BRE1, hits give low values 1.01 | [2] 0.994 | S. cerevisiae deletion strains, locus YDL185W, strain tfp1, hits give low values 0.968 | S. cerevisiae deletion strains, locus YDL192W, strain arf1, hits give low values 0.984 | S. cerevisiae deletion strains, locus YDR101C, strain arx1, hits give low values 1 | [3] 0.986 | S. cerevisiae deletion strains, locus YDR162C, strain NBP2, hits give low values 0.961 | S. cerevisiae deletion strains, locus YDR318W, strain mcm21, hits give low values 0.981 | S. cerevisiae deletion strains, locus YDR388W, hits give low values 0.997 | S. cerevisiae deletion strains, locus YDR502C, strain sam2, hits give low values 0.996 | [4] 0.989 | S. cerevisiae deletion strains, locus YER110C, hits give low values 0.991 | S. cerevisiae deletion strains, locus YER155C, strain BEM2, hits give low values 0.996 | S. cerevisiae deletion strains, locus YER167W, strain BCK2, hits give low values 0.978 | S. cerevisiae deletion strains, locus YGL078C, strain dbp3, hits give low values 0.991 | S. cerevisiae deletion strains, locus YGL086W, strain mad1, hits give low values 1.03 | S. cerevisiae deletion strains, locus YGL248W, strain PDE1, hits give low values 0.978 | [5] 1.03 | S. cerevisiae deletion strains, locus YGR135W, strain pre9, hits give low values 0.983 | S. cerevisiae deletion strains, locus YGR252W, strain gcn5, hits give low values 0.98 | [6] 0.981 | S. cerevisiae deletion strains, locus YHR079C, strain IRE1 (second series), hits give low values 0.986 | S. cerevisiae deletion strains, locus YHR094C, strain hxt1, hits give low values 0.983 | S. cerevisiae deletion strains, locus YHR129C, strain ARP1, hits give low values 0.985 | S. cerevisiae deletion strains, locus YHR200W, strain rpn10, hits give low values 0.994 | S. cerevisiae deletion strains, locus YIL066C, strain RNR3, hits give low values 0.965 | S. cerevisiae deletion strains, locus YIL073C, strain SPO22, hits give low values 0.978 | S. cerevisiae deletion strains, locus YIL125W, strain kgd1, hits give low values 0.98 | S. cerevisiae deletion strains, locus YIR030C, strain dcg1, hits give low values 0.986 | S. cerevisiae deletion strains, locus YJL095W, strain BCK1, hits give low values 1.06 | S. cerevisiae deletion strains, locus YJL134W, strain LCB3, hits give low values 0.981 | S. cerevisiae deletion strains, locus YJL168C, strain set2, hits give low values 0.992 | S. cerevisiae deletion strains, locus YJL187C, strain SWE1 (second series), hits give low values 1 | [7] 0.948 | [8] 1.03 | S. cerevisiae deletion strains, locus YKL009W, strain mrt4, hits give low values 1.01 | S. cerevisiae deletion strains, locus YKL068W, hits give low values 0.965 | S. cerevisiae deletion strains, locus YKL085W, strain MDH1 (second series), hits give low values 0.962 | S. cerevisiae deletion strains, locus YKL085W, strain MDH1, hits give low values 0.962 | [9] 1 | S. cerevisiae deletion strains, locus YKR001C, strain vps1, hits give low values 0.995 | [10] 0.963 | S. cerevisiae deletion strains, locus YLR058C, strain SHM2, hits give low values 0.97 | S. cerevisiae deletion strains, locus YLR102C, strain apc9, hits give low values 0.99 | [11] 0.918 | S. cerevisiae deletion strains, locus YLR268W, strain sec22, hits give low values 1.04 | S. cerevisiae deletion strains, locus YLR330W, strain CHS5, hits give low values 0.992 | S. cerevisiae deletion strains, locus YLR342W, strain FKS1 (second series), hits give low values 0.985 | S. cerevisiae deletion strains, locus YLR371W, strain rom2, hits give low values 0.97 | S. cerevisiae deletion strains, locus YLR418C, strain cdc73, hits give low values 0.964 | S. cerevisiae deletion strains, locus YML016C, strain PPZ1, hits give low values 0.978 | S. cerevisiae deletion strains, locus YML032C, strain rad52, hits give low values 0.975 | S. cerevisiae deletion strains, locus YML124C, strain tub3, hits give low values 0.984 | S. cerevisiae deletion strains, locus YMR078C, strain ctf18, hits give low values 0.991 | S. cerevisiae deletion strains, locus YMR223W, strain ubp8, hits give low values 0.992 | [12] 1.01 | S. cerevisiae deletion strains, locus YMR307W, strain GAS1, hits give low values 0.947 | S. cerevisiae deletion strains, locus YNL067W, strain RPL9B, hits give low values 1.03 | [13] 0.997 | [14] 1.02 | S. cerevisiae deletion strains, locus YNL233W, strain BNI4, hits give low values 1.04 | S. cerevisiae deletion strains, locus YNL250W, strain rad50, hits give low values 0.958 | S. cerevisiae deletion strains, locus YNL271C, strain bni1, hits give low values 0.989 | S. cerevisiae deletion strains, locus YNL298W, strain CLA4, hits give low values 1.02 | S. cerevisiae deletion strains, locus YNL307C, strain MCK1, hits give low values 0.999 | [15] 0.98 | S. cerevisiae deletion strains, locus YNR052C, strain pop2, hits give low values 1.01 | S. cerevisiae deletion strains, locus YOL006C, strain TOP1, hits give low values 1.05 | S. cerevisiae deletion strains, locus YOL012C, strain htz1 1.2 | S. cerevisiae deletion strains, locus YOL147C, strain pex11, hits give low values 0.991 | S. cerevisiae deletion strains, locus YOR061W, strain CKA2, hits give low values 0.964 | S. cerevisiae deletion strains, locus YOR069W, strain VPS5, hits give low values 0.985 | S. cerevisiae deletion strains, locus YOR136W, strain idh2, hits give low values 1 | S. cerevisiae deletion strains, locus YOR144C, strain elg1, hits give low values 0.981 | S. cerevisiae deletion strains, locus YOR184W, strain ser1, hits give low values 0.973 | S. cerevisiae deletion strains, locus YOR316C, strain cot1, hits give low values 0.994 | S. cerevisiae deletion strains, locus YPR119W, strain clb2, hits give low values 0.987 | S. cerevisiae deletion strains, locus YPR141C, strain kar3, hits give low values 0.977 | S. cerevisiae deletion strains, locus YPR163C, strain tif3, hits give low values 0.99 | S. cerevisiae deletion strains, locus YPR167C, strain met16, hits give low values 0.992 | S. cerevisiae deletion strains, strain wtn01, hits give low values 1.02
